Shown are actives, neighbours in structure and some others; about 4.8% of the full set was active somewhere.
DRD3 antagonist: D3 dopamine receptor (human) antagonism. max response, negative = inhibition, %. P35462. D3R cells, DiscoveRx beta-arrestin luminescence, antagonist mode; hits give low values. 2.5% of 360,000 active. AID 652054; in the data active means max response below about -50%; inconclusive means no clear call, values can overlap the other calls; further: on the % scale 0 is the no-effect control and ±100 the full control effect
Target sequence (P35462 whole entry, looked up): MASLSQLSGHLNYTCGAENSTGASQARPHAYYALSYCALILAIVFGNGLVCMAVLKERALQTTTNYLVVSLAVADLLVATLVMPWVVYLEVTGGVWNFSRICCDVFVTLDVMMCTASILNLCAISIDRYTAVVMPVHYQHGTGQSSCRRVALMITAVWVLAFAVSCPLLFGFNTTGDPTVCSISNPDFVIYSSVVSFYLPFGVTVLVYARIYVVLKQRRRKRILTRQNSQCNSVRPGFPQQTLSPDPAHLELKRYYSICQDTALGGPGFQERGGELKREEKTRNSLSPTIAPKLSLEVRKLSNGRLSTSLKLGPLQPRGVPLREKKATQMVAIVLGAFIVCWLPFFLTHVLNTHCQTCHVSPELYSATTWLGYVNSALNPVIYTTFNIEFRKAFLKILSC
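Cells plated overnight at 1500 cells/well, then exposed to library compounds with dopamine controls for 90 minutes at 37 degrees C. DiscoveRx reagent added for 30–60 minutes at room temperature; luminescence read, quantitative HTS format.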
HepG2 tox: counter-screen for TGF-b inhibitors: cytotoxicity in HepG2 cells; Potency, µM (top dose mostly 46.1 µM), for inactives: at the highest dose activity change, negative = cytotoxicity, actives largely listed as cytotoxic; 0.76% of 410,000 active; HepG2 CAGA-GFP viability, ATP luminescence, 18 h; further: potency means the concentration at half of the fitted maximal effect
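HepG2 CAGA-GFP cells (1000/well, DMEM with 1% FBS) received compound, then TGF-beta at 500 pg/mL final, and were incubated 18 hours at 37 degrees C. Viability was read by CellTiter-Glo luminescence. Media-only wells were set as complete cell-killing and DMSO as no toxicity.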
ATXN viability: cell viability loss in ATXN counter-screen; 0.49% of 400,000 active; S2 cells (HEK-293 line with an ATXN2-luciferase reporter) viability, CellTiter-Fluor protease fluorescence, 24 h; Potency, µM (highest dose often 56.7 µM), usual class: cytotoxic; further: potency means the concentration at half of the fitted maximal effect; nearly all actives have a fitted effect of over 40% in size
D3 ag: D3 dopamine receptor (human) agonism. 0.58% of 410,000 active. D3R DiscoveRx beta-arrestin cells, luminescence, 90 min. AID 652048. max activation, %. P35462; in the data active means max activation above about 30%; further: 0% is about no effect
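Agonist mode: compounds and dopamine controls were applied to plated cells for 90 min at 37 degrees C after an overnight attachment at 1500 cells/well. Luminescent read-out followed 30 - 60 minutes at room temperature with DiscoveRx detection reagent.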
ATXN2 expr inh: ATXN2 expression inhibition; HEK-293 ATXN2-luciferase reporter, luminescence, 24 h; Potency, µM (titrated, usually from 57 µM), inactives show top-dose activity change, negative = inhibition, most hits filed as inhibitors; 0.72% of 360,000 active; further: potency means the concentration at half of the fitted maximal effect; on the % scale 0 is the no-effect control and ±100 the full control effect; nearly all actives have a fitted effect of over 55% in size
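qHTS (up to 57 uM final) was run with 24 h compound exposure of reporter cells at 37 °C. Each well was multiplexed: SteadyGlo luminescence measured ATXN2-luciferase expression after a fluorogenic Gly-Phe-AFC viability readout (25 uM final).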
TGFb inhibitor: inhibitors of TGF-b signaling; HepG2 CAGA-GFP TGF-b/SMAD3 reporter, GFP fluorescence, 18 h; TGF-beta stimulated, 500 pg/mL final; Potency, µM (series often up to 46.1 µM), inactives show top-dose activity, negative = inhibition, most hits filed as inhibitors; 1.2% of 410,000 active; further: potency means the concentration at half of the fitted maximal effect; on the % scale 0 is the no-effect control and ±100 the full control effect; nearly all actives have a fitted effect of over 65% in size
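Inhibition was scored as loss of TGF-beta-induced (500 pg/mL final, 18 hours, 37 degrees C) GFP in HEPG2 cells carrying a CAGA-GFP reporter, in DMEM with 1% FBS. Well GFP was summed per cell; Activity was normalised to unstimulated and stimulated DMSO wells, then concentration-response fitting.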
Starred values were filed as active, the others as inactive; i = inactive; ? = inconclusive; . = not tested or not shown; ! = a repeat was not active; [ ] = remark or other dose. Unless noted, the call rests on the fitted dose curve; in most records, active means well fitted curve in the direction sought with a large enough effect; inconclusive means small, poorly fitted or top-dose-only effect, or another doubt; inactive means no such curve, though single readings can be large; an effect the other way counts as inactive or inconclusive.

SMILES	DRD3 antagonist	HepG2 tox	ATXN viability	D3 ag	ATXN2 expr inh	TGFb inhibitor
O=C1/C(=C/c2ccc([N+](=O)[O-])cc2)C=C(c2ccccc2)N1c1ccc(O)cc1	?	-9%	?	-12	20µM*	9%
Oc1ccccc1Nc1nc(NCc2ccccc2)c2ccccc2n1	5	-40%	i	8	?	11µM*
CCC(Oc1ccc(F)cc1)C(=O)Nc1c(C(=O)c2ccc(C)cc2)oc2ccccc12 (configuration not stated)	.	-6%	.	-16	.	2%
Cc1ccc(N2CCN(CC(O)COc3cccc4ccccc34)CC2)cc1 (configuration not stated)	-23	-39%	?	4	.	?
CCCCn1c(=N)n(CC(O)COc2ccc(C)cc2)c2ccccc21 (configuration not stated)	9	13µM*	.	1	.	?
O=[N+]([O-])c1cccc(CN2CCN(Cc3ccco3)CC2)c1	-75*	-2%	i	-23	1%	-18%
O=C(CCOc1ccccc1)N(Cc1cccnc1)c1nc2c(F)cccc2s1	.	-99%	.	-11	.	16µM*
NS(=O)(=O)c1ccc(Oc2ccc(S(N)(=O)=O)cc2)cc1	-9	1%	i	5	11%	8%
CC(=NNC(=S)N1CCC1)c1ccccn1	7	-28%	?	2	0.034µM*!	?
O=C(NCc1cccnc1)[C@@H]1CC=C[C@@H]2CCN(C3CCCCC3)C(=O)[C@@H]21	.	4%	.	.	.	-22%
Cc1ccccc1-c1nc(CN2CCC(C(=O)NCCCN3CCCC3)CC2)c(C)o1	-57*	-31%	?	-3	-30%	29%
Cc1ccc2c(c1C)NC(=O)C21N2CCCC2C(C(=O)c2ccc3ccccc3c2)C12C(=O)Nc1ccccc12 (configuration not stated)	-6	-39%	i	-19	.	16µM*
CCCc1oc2ccc(NS(=O)(=O)c3ccc(OCC)cc3)cc2c1C(=O)OCC	.	-103%	.	-7	.	?
CCC(CC)c1nn2c(=O)cc(COc3ccc(NC(=O)c4ccccc4C)cc3)nc2s1	.	2%	?	5	101%	-15%
COCCN(C(=O)CCC(=O)Nc1nccs1)C(C(=O)NC(C)(C)C)c1ccc(C)cc1 (configuration not stated)	3	3%	i	38*	5%	2%
FC(F)(F)c1cc(Sc2ccccc2)nc(-c2ccccn2)n1	31	-6%	i	34*	-2%	-13%
COc1cc(C)ccc1OCCCCNCc1ccccc1	-21	-9%	i	-14	.	-8%
O=C(COC(=O)c1ccccc1O)NC(=O)c1ccc(OC(F)F)cc1	-5	-3%	i	13	2%	0%
COc1ccc(-c2cc(C(=O)N3CCc4c(cnc(C)c4CNC(=O)c4ccsc4)C3)[nH]n2)cc1	.	.	i	.	.	.
CCc1ccc(NC(=O)CC2C(=O)N(c3ccc(Cl)cc3)C(=O)N2Cc2cccs2)cc1 (configuration not stated)	.	-37%	.	43*	.	?
O=S(=O)(c1ccc2c(c1)OCCO2)N1CCC(c2nc3ccccc3[nH]2)CC1	4	-19%	i	3	-22%	-19%
COc1ccc(C(c2nnnn2CCc2ccccc2)N2CCN(C3CCCC3)CC2)cc1 (configuration not stated)	-85*	-21%	i	0	-5%	-7%
CN=C(C[N+](=O)[O-])NCCSCc1ccc(CN(C)C)o1	-59*	2%	i	-66	9%	7%
Cc1ccc2c(=O)cc(C(=O)Nc3c(C(=O)c4ccc(F)cc4)oc4ccccc34)oc2c1C	.	-8%	i	-12	-2%	-2%
CCOC(=O)Nc1ccc2c(c1)N(C(=O)CCN(CC)CC)c1ccccc1S2=O (configuration not stated)	-29	-95%	?	-36	14%	14µM*
SMILES	DRD3 antagonist	HepG2 tox	ATXN viability	D3 ag	ATXN2 expr inh	TGFb inhibitor
COC(=O)C1=C[C@@H](C(=O)OC)C2C3=C(C(=O)C24CCCCC4)[C@H](C)n2c(=O)n(-c4ccccc4)c(=O)n2[C@@H]3C1 (some centres not stated)	28	7%	?	35*	10%	2%
CC(=O)NCCCNC(=S)NCCCN(Cc1ccc(Cl)cc1)c1ccc(Br)cn1	.	13µM*!	?	.	?	16µM*
COc1ccc(NC(=O)C2Cc3c(-c4cccc(C(C)=O)c4)ccnc3O2)cc1OC (configuration not stated)	-20	-21%	i	-1	?	-6%
Cc1ccc2nc(Cl)c3cc(C(=O)NCCCN4CCCC4)sc3c2c1	-59*	-59%	?	-11	-20%	?
Cc1ccc(CNC(=O)c2c[nH]n3c(=O)c(Cc4ccc(Cl)cc4)c(C)nc23)cc1	.	13µM*	i	0	-22%	?
CCc1ccc(NC(=O)Cn2c(=O)n(CCc3ccccc3)c(=O)c3sc4ccccc4c32)cc1	.	-10%	i	-18	7%	-13%
C=CCS/C(N)=N\N=C\c1c(O)ccc2ccccc12	-9	-78%	i	1	19%	7.9µM*
COc1cc(OC)cc(C(=O)NC(=S)Nc2cc3oc4ccccc4c3cc2OC)c1	22	-5%	i	8	13%	-2%
O=C(NC1CC2CCCC(C1)N2Cc1ccccc1)c1ccc([N+](=O)[O-])cc1 (configuration not stated)	-89*	-14%	i	-20	-16%	-19%
CCc1nc2c(c(=O)[nH]1)C1(CCCC1)Cc1ccccc1-2	11	-7%	i	3	0%	-5%
CCc1ccc(NC(=O)CSc2nnc(-c3ccccc3)n2C)cc1	.	8%	.	.	.	12%
Cc1cc(N2CCN(C)CC2)nc2ccc(NC(=O)Nc3ccc(Cl)cc3)cc12	.	-16%	i	-5	13%	36%
C=C(C)CCC(C)N1CCC(n2nccc2NC(=O)CCCc2ccccc2)CC1 (configuration not stated)	-60*	-4%	i	5	0%	-18%
CCC(=O)N1CCc2cc(CNC(=O)c3ccccc3C)ccc21	.	-6%	.	-12	.	6%
COc1ccc2c(c1)cc1c(=O)n(CC(=O)NCc3ccco3)nc(C)n12	.	-10%	i	5	-10%	-6%
COc1ccccc1NC(=O)N(Cc1ccc2c(c1)OCO2)Cc1nc2ccccc2c(=O)[nH]1	7	1%	i	-8	-6%	-2%
COc1cccc(Nc2sc(C(=O)c3ccc(Cl)cc3)c(N)c2C(=O)NCc2ccc(C)cc2)c1	.	-27%	.	3	.	13µM*
CCOC(=O)c1ccc(N2CCN(c3ccccc3F)CC2)c(NC(=O)Nc2ccc(Cl)c(Cl)c2)c1	.	-25%	.	8	.	-5%

Screens: PubChem BioAssay, National Center for Advancing Translational Sciences (NCATS)
